PNC inhibitor: inhibitors of perinucleolar compartment assembly. 140,000 compounds, 3.1% hits. activity change (PNC), negative = inhibition, % at 10 µM. PC3M PTB-GFP, PNC prevalence imaging, 16 h; active compounds read low;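 active means readout at or below -70, meaning at least 70% loss of cells showing the perinucleolar compartment, a nuclear body marking cancer cells; inconclusive means readout between -30 and a set limit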
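Compounds are pinned in duplicate onto adhered PC3M cells stably expressing GFP-tagged PTB and incubated 16 h at 37 C. Cells are then fixed, nuclei stained with Hoechst, and PNC-positive cells counted.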
IMPase Li cell: cell-permeable IMPase inhibitors with lithium potentiation | CHO-M1 cells, IP1 TR-FRET (IP-One), carbachol + lithium | Potency, µM (titrated, usually from 59.4 µM), actives largely listed as inhibitors | 210,000 compounds, 0.35% hits | AID 1457;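 further: IP1 builds up when IMPase is blocked and the TR-FRET signal falls; nearly all actives have a fitted effect of over 50% in size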
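Steps: plate 2000 CHO-M1 cells per well and culture 16–30 h; add compound and lithium; incubate 30 min, 37C; add d2-IP1 tracer and Eu cryptate anti-IP1 antibody in lysis buffer; read after 10 min at room temperature.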
IMPase inh: membrane-permeable compound that blocks inositol monophosphatase. CHO-M1 cells, IP1 accumulation, HTRF TR-FRET ratio. 120,000 tested, under 10 active. inhibition (IP1 accumulation), % at 46.1 µM. P97697. AID 901; active means well fitted curve in the direction sought with a large enough effect in the signal ratio, not every such curve was filed as active; inconclusive means small, poorly fitted or top-dose-only effect, or a change in a side signal; inactive means no such curve, though single readings can be large or run the other way; the % refers to the signal ratio;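 further: cells stimulated with carbachol in lithium chloride buffer; higher means more IMPase inhibition seen as more IP1 and lower FRET ratio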
Target sequence (P97697 whole entry, looked up): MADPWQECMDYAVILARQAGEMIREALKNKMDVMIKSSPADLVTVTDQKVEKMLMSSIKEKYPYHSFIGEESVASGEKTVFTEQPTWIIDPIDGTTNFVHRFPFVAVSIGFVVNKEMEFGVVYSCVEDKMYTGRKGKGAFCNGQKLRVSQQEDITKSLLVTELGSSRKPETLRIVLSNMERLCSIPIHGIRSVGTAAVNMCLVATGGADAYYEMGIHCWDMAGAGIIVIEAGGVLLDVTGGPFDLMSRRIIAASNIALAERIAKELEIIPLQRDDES
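The IP-One HTRF competitive assay in carbachol-stimulated CHO-M1 cells quantifies cellular IP1. Compounds spanned up to 46 uM final, and activity is expressed as AC50 from concentration-response fits of the ratio and donor data.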
12-hLO inh: inhibitors of human 12-lipoxygenase (ALOX12). P18054. purified 12-hLO, xylenol orange hydroperoxide absorbance. Potency, µM (doses to about 57.1 µM), hits mostly inhibitors. 150,000 compounds, 0.12% hits; further: nearly all actives have a fitted effect of over 55% in size
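Purified human 12hLO (150 nM final) was preincubated with compounds for 15 min at room temperature in 25 mM Hepes pH 7.0, 0.01% Triton X-100, then reacted with 40 uM arachidonic acid for 30 min. Hydroperoxide was detected with ferrous iron/xylenol orange.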
15-hLO-2 inh: blocks human 15-lipoxygenase 2 activity. O15296. Potency, µM (titrated, usually from 57.1 µM), hits mostly inhibitors. 110,000 compounds, 0.56% hits. purified 15hLO-2, xylenol orange hydroperoxide absorbance. AID 881; further: nearly all actives have a fitted effect of over 60% in size
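Screening format was qHTS against 50 nM purified 15hLO-2 in Hepes pH 7.5 with detergent. Activity follows hydroperoxide formation from 45 uM arachidonic acid, measured as 573:405 nm absorbance ratio of the ferric-xylenol orange complex.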
HPGD block: HPGD (human) dehydrogenase inhibition | Potency, µM, most hits filed as inhibitors | purified HPGD, NADH fluorescence kinetic, PGE2 substrate | 150,000 compounds, 4.3% hits | AID 894; active means well fitted inhibition curve with a large enough effect, not every such curve was filed as active; inconclusive means small, poorly fitted or top-dose-only effect, or another doubt; inactive means no such curve, though single readings can be large or run the other way
Target sequence (P15428 whole entry, looked up): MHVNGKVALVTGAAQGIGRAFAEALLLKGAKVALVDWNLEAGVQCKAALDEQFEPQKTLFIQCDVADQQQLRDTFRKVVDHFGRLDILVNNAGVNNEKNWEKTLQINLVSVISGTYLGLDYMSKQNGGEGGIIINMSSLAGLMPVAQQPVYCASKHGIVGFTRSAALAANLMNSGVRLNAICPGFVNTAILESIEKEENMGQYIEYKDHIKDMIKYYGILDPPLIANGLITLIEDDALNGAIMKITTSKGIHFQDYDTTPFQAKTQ
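NADH formation kinetics: reaction with 30 uM PGE2 and 1 mM NAD+ (final), 20 nM enzyme, Tris-HCl pH 8 with Tween 20, after 15 min compound preincubation at room temperature. Fluorescence change, last versus first of five reads.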
Numbers stand for hits; n = inactive; u = inconclusive; x = no result given; [ ] = another dose, or the depositor's remark. In the library only some 5.4% were active in any assay of this set; here they are far more common. Unless noted, the call rests on the fitted dose curve; in most records, active means well fitted curve in the direction sought with a large enough effect; inconclusive means small, poorly fitted or top-dose-only effect, or another doubt; inactive means no such curve, though single readings can be large; an effect the other way counts as inactive or inconclusive.

SMILES	PNC inhibitor	IMPase Li cell	IMPase inh	12-hLO inh	15-hLO-2 inh	HPGD block
O=C(N/N=C/c1ccsc1)c1cc(-c2cccs2)nc2ccccc12	u	n	x	n	x	u
O=C(NCc1ccccn1)c1ccc(Cl)s1	u	n	n	n	n	20µM
Cc1noc(C)c1-c1nc(NCc2ccccc2)c2ccccc2n1	x	n	x	x	n	x
CN1CCN([C@@H]2Cc3ccccc3Sc3ccc(Cl)cc32)CC1	x	x	n	n	n	x
O=c1c(-c2ccccc2)nc2cnc(N3CCOCC3)nc2n1Cc1ccc(F)cc1	x	u	x	x	n	x
CCN(CCCNC(=O)CCNC(=O)Cn1ccc2ccccc2c1=O)c1ccccc1	-94	n	n	n	n	n
CCOc1ccc(NC(=O)C2CCCN(S(=O)(=O)c3cccc4nonc34)C2)cc1 (centres undefined)	x	x	n	x	x	x
CC(/C=N/NC(=O)c1cc(-c2ccncc2)nc2ccccc12)=C\c1ccco1	-87.1	n	n	n	n	n
COc1cccc([C@@H]2Oc3ccc(OC)cc3C(=O)[C@H]2OC(=O)NCc2ccco2)c1	x	n	x	x	x	n
O=C(O)CNC(=O)c1ccc(CO)o1	x	n	x	n	n	n
OC[C@@H]1O[C@@H](n2cnc3c(SCc4ccccc4)ncnc32)[C@@H](O)[C@H]1O	x	n	x	n[11.4 µM]	n[11.4 µM]	n
O=C1C=C(Nc2ccc(Cl)cc2)CC(c2ccc(Cl)cc2)C1 (centres undefined)	n	n	n	n	n	32µM
CCOc1ccccc1OCCCCn1c(-c2ccc(Cl)cc2)nc2ccccc2c1=O	x	x	n	x	x	x
N=C(c1ccc2ccccc2c1)c1ccccc1Cc1ccccc1	x	n	x	n[11.4 µM]	n[11.4 µM]	n
Cc1ccc(S(=O)(=O)N(C)CC(=O)OCc2nnc(-c3ccccc3)o2)cc1	n	n	n	n	n	25µM
Cc1ccc(S(=O)(=O)COCCN2CCN(S(=O)(=O)c3ccc(C)cc3)CCC2=O)cc1	x	n	x	n[0.00818 µM]	n[0.0915 µM]	n
O=C(Nc1ccccn1)c1cc(-n2cnnc2)ccc1Cl	n	n	n	n	n	n
COc1ccccc1CNC(=O)CSc1ccc(C)cc1	u	n	x	n	x	14µM
Oc1ccc(Nc2nnc(-c3ccc(O)cc3)c3ccccc23)cc1	x	n	x	x	x	x
COc1ccc(Oc2ncc3nc(-c4cccc(C#N)c4)c(=O)n(CCC#N)c3n2)cc1	x	n	x	x	n	x
Cc1cc(SCc2cc(=O)n3ccsc3n2)nc2ccccc12	n	n	x	n	x	n
COCCCNC(=O)COc1ccc(Br)cc1Cl	-90	n	x	n	x	n
O=C(NCc1cccs1)c1ccc(N2CCCC2=O)cc1	n	n	n	n	n	20µM
N#C/C(=C\c1ccco1)Sc1nc2ccccc2s1	n	n	n	n	n	10µM
O=C(CSc1n[nH]c(-c2cccs2)n1)N1CCCc2ccccc21	n	n	n	n	n	6.31µM
SMILES	PNC inhibitor	IMPase Li cell	IMPase inh	12-hLO inh	15-hLO-2 inh	HPGD block
Cc1ccc(-n2c(C)cc(C(=O)CSc3nncs3)c2C)cc1	u	n	n	n	n	25µM
N#CNC(=Nc1cccc(F)c1)SCc1ccccc1	-103	n	x	n	x	n
O=C(Nc1nnc(CSCc2ccc(F)cc2)s1)c1ccc([N+](=O)[O-])cc1	-96	n	x	n	x	u
CCOc1ccccc1-n1c(N)c(C(N)=O)sc1=S	n	n	n	n	n	n
C=C1c2cccc(O)c2C(O)=C2C(=O)[C@@]3(O)C(O)=C(C(N)=O)C(=O)[C@@H](N(C)C)[C@@H]3[C@@H](O)[C@H]12	x	n	n	n	n	10µM
COc1ccccc1OCC(=O)Sc1ccc(C)cc1	n	n	n	n	u	32µM
Cc1ccc(-c2cc(C(=O)O)c3cc(Br)ccc3n2)o1	n	11.2µM	x	n	x	u
O=C1CC(SCc2nc3ccccc3[nH]2)C(=O)N1c1ccc(F)c(Cl)c1 (centres undefined)	n	n	n	n	n	22µM
COCCN(C(=O)Cc1cccs1)c1nnc(-c2cccnc2)s1	-100.0	n	n	n	n	n
O=C(CCS(=O)(=O)c1cccc2nsnc12)NC1CCCCC1	n	n	n	n	n	28µM
COC(=O)c1ccccc1NC(=O)CSc1n[nH]c(CC(C)C)n1	n	n	n	n	n	n
CCN(CC)c1ncnc2scc(C3COc4ccccc4O3)c12 (centres undefined)	-100	n	u	n	x	n
CCCCC(=O)NC1(C(F)(F)F)C(=O)Nc2c1c(=O)[nH]c(=O)n2-c1ccc(C)c(C)c1 (centres undefined)	x	x	n	x	x	x
O=C1C=CC(=O)N1N(c1ccccc1)c1ccccc1	n	n	x	u	x	1.41µM
COc1ccc(CNC(=O)c2csc(Cc3ccc(Cl)cc3)n2)cc1	-106	n	n	n	n	n
Clc1ccccc1-c1ccc(/C=N/Nc2nncc(-c3ccccc3)n2)o1	x	n	x	x	x	x
OC(c1ccccc1)c1nc2ccccc2s1 (centres undefined)	n	n	n	n	n	16µM
CCCCCCn1c(CN2CCCCC2C)nc2c1c(=O)n(C)c(=O)n2C (centres undefined)	n	n	n	n	x	n
O=C(O)CCCC(=O)Nc1ccc(C(=O)N2CCCCC2)c(Cl)c1	u	n	n	n	n	0.45µM
CCn1c(SCC(=O)N2CCCc3ccccc32)nnc1-c1cccs1	u	n	n	n	n	n
Cc1cc(C2(c3cc(C)c(O)c(C(=O)O)c3)OS(=O)(=O)c3ccccc32)cc(C(=O)O)c1O	x	n	x	n[11.4 µM]	n[11.4 µM]	n
Cc1cccc(SCc2noc(C(=O)NCC3CCCO3)c2C(=O)O)c1 (centres undefined)	-90	n	n	n	n	n
c1c2c(cc3sc(N4CCOCC4)nc13)OCO2	n	n	n	n	n	28µM
Nc1c(C(=O)Nc2ccc(Cl)c(C(F)(F)F)c2)sc2nc(-c3ccncc3)ccc12	x	x	n	x	x	x
COCCn1c(=O)c(C)nc2cncnc21	x	n	x	x	n	x
SMILES	PNC inhibitor	IMPase Li cell	IMPase inh	12-hLO inh	15-hLO-2 inh	HPGD block
Oc1ccccc1-c1cc(-c2ccccc2)no1	u	n	n	n	n	1.6µM
CCNC(=O)COc1ccc(Br)cc1Cl	n	n	n	n	n	n
O=C(O)CC1(CC(=O)Nc2ccc(Br)cc2)CCCCC1	x	n	x	x	x	x
Cc1ccc(O)c(-c2cc(-c3ccccc3[N+](=O)[O-])[nH]n2)c1	n	n	x	n	x	4.5µM
N=c1oc2ccc3ccccc3c2cc1-c1nnc2n1CCCCC2	-114	n	n	n	n	u
O=P(c1ccccc1)(c1ccccc1)N(c1ccccc1)c1ccccc1	n	n	x	n	x	n
O=C(NCCCN1CCCC1=O)C1CCN(S(=O)(=O)N2CCOCC2)CC1	-84	n	n	n	n	n

Assay outcomes from PubChem BioAssay.
